Test results from PubChem BioAssay (NCATS).
Inconclusive results are not listed. Where a call stands in place of a potency, no number is given. Unmarked numbers belong to inactive results. The source made the active and inactive calls. Calls come from the whole dose curve; as a rule, active = well fitted inhibition curve with a large enough effect; inconclusive = small, poorly fitted or top-dose-only effect; inactive = flat fitted curve, though single readings scatter.
Potency is the fitted concentration of half-maximal effect.

Test: P-glycoprotein substrates identified in KB-8-5-11 adenocarcinoma cell line, qHTS therapeutic library screen (AID 1346987); note: nearly all actives have a fitted effect of over 65% in size
Conditions: KB-8-5-11 (P-gp overexpressing) viability, CellTiter-Glo, 72 h; series mostly up to 44.5 µM
Summary of the method: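 KB-8-5-11, a colchicine-selected P-gp-overexpressing KB-3-1 subline, was grown without colchicine for the assay. Cells were seeded at 500 cells/well, dosed in concentration-response and incubated 72 h at 37 degree C, 5% CO2. Viability was read by CellTiter-Glo luminescence.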
In the case of `CCC(=O)N1CCOc2c(cc(-c3ccc(OC)c(OC)c3)cc2OC[C@H]2CCCN(C)C2)C1`, the Potency is reported as “inactive”. In the case of `C/C(=C/C=C\C=C\Cc1cnco1)[C@@H](O)C(C)(C)C(N)=O`, the Potency is reported as “inactive”. In the case of `O=C(Nc1cccc2cccnc12)c1ccc(N2C(=O)[C@@H]3C4C=CC(C4)[C@@H]3C2=O)cc1`, the Potency is reported as “inactive”. For `Cc1cc(C(=O)Nc2cc(Oc3ccc4nc(NC(=O)C5CC5)cn4n3)ccc2C)n(C)n1`, the Potency was 9.2 µM (active). For `CCCn1cc2c(nc(NC(=O)Nc3ccc(OC)cc3)n3nc(-c4ccco4)nc23)n1`, the Potency was “inactive”. For `C=CC(=O)N1CCC[C@@H](n2nc(-c3cccc(C(=O)Nc4ccc(C(C)C)c(C)c4)c3)c3c(N)ncnc32)C1`, the Potency was “inactive”. For `CCn1c2ccccc2c2cc(Nc3ccnc(NCCCN4CCOCC4)n3)ccc21`, the Potency was 20.6 µM (active). In the case of `C=CCC1=C[C@]2(OC)[C@H](C)[C@@H](c3ccc4c(c3)OCO4)O[C@]2(OC)CC1=O`, the Potency is reported as “inactive”. In the case of `CC(C)n1cnc2c(-c3cnc(N)nc3)nc(N3CCOCC3)nc21`, the Potency is reported as 0.709 µM (active). `CC(C)NC(=O)N1CC[C@H](N=C2Nc3cc(F)ccc3N(CC(F)F)c3ccc(Cl)cc32)C1` gave an activity change, negative = cytotoxicity of -19.3% [at 9.29 µM]. With `COC(=O)c1ccnc(-c2cc(C(=O)Nc3ccc(C4(N)CC4)cc3)ccn2)c1` the Potency was “inactive”. In the case of `CCN(CC)C(=O)c1ccc(Nc2nc(OCC3CCCCC3)c3[nH]cnc3n2)cc1`, the Potency is reported as 18.4 µM (active). In the case of `CN(c1ccc(NC(=O)Nc2ccccc2)cc1)S(=O)(=O)c1cnn(-c2ccc(F)cc2)c1`, the Potency is reported as 11.6 µM (active). With `CN1CCC(c2cn(C)c3ccc(OS(=O)(=O)c4c(F)cccc4F)cc23)CC1` the Potency was 18.4 µM (active). With `O=C(Nc1ccc(CN2CCOCC2)cc1)c1ccc(-c2cccc(Cl)c2)o1` the Potency was 16.4 µM (active). For `O=C(O)c1cc(N(Cc2ccc(C3CCCCC3)cc2)C(=O)c2ccc(Oc3ccccc3)cc2)ccc1O`, the Potency was “inactive”. In the case of `CC1(C=O)CCCC2(C)C1CCC13CC(CO)C(CCC12)C3` (stereo not drawn), the Potency is reported as “inactive”. In the case of `Cc1cccc(C#Cc2cc(F)cc(C#N)c2)n1`, the Potency is reported as “inactive”. For `C/C=C/C=C/c1cc2c(C=O)c(O)c(CC=C(C)C)cc2o1`, the Potency was “inactive”. For `COc1ccc(S(=O)(=O)Nc2cc(Cl)cc(Cl)c2OC)cc1N1CCNCC1`, the Potency was “inactive”. For `CCCCCCCCn1cc(CN(CC)CC)c2cc(-c3cnc(N)nc3)ccc21`, the Potency was 18.4 µM (active). With `OC1CCC(Nc2nc(-c3ccccc3)nc3[nH]ccc23)CC1` (stereo not drawn) the Potency was “inactive”. For `COc1cc(C(=O)NC(=S)Nc2cccc(NC(=O)c3ccccc3)c2)cc(OC)c1OC`, the Potency was “inactive”. With `C/C=C/C=C/C=C/C(=O)O[C@@H]1C=C(CO)C(O)(C(=O)OC)[C@@]2(C)CCCC(C)(C)C12` (stereo partly drawn) the Potency was “inactive”. In the case of `O=C(O)c1ccc(S(=O)(=O)N(Cc2ccc(OC(F)(F)F)cc2)c2ncc(C(F)(F)F)cc2Cl)cc1`, the Potency is reported as “inactive”. In the case of `CN(C)CCOc1cc(NS(=O)(=O)c2c(Cl)cc(C(F)(F)F)cc2Cl)ccc1Cl`, the Potency is reported as “inactive”. With `Nc1nc(NC2CC2)cc(-c2cccc(Cl)c2Cl)n1` the Potency was 6.51 µM (active). In the case of `CC(C)C[C@@H]1NC(=O)[C@@H](Cc2ccccc2)NC(=O)C(CCCCCC(=O)C2CO2)NC(=O)[C@@H]2CCCCN2C1=O` (stereo partly drawn), the Potency is reported as 3.99 µM (active).
